{
  "source": "PubChem BioAssay (NCATS)",
  "key": {"[1]": {"tested_on": "Zika virus NS2B-NS3 protease", "experiment": "Primary screen GU AMC qHTS for Zika virus inhibitors (AID 1347154); further: nearly all actives have a fitted effect of over 70% in size", "procedure,_shortened": "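Unlinked Zika NS2B hydrophilic domain/NS3 protease domain noncovalent complex (25 nM final) in 10 mM Tris-HCl pH 8.0, 0.01% Tween 20, with AMC peptide substrate. Fluorescence (ex 340, em 450 nm) change over 15 min, room temperature; percent inhibition fitted to 4-parameter Hill equation.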"}, "[2]": {"experiment": "qHTS to identify inhibitors of the type 1 interferon - major histocompatibility complex class I in skeletal muscle: primary screen against the NCATS Mechanism Interrogation Plate v5.0 (MIPE) Libary (AID 1347411); further: nearly all actives have a fitted effect of over 65% in size", "procedure,_shortened": "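Cells were genome-edited human myoblasts carrying a HiBit tag on endogenous HLA-B. They were treated with IFN-beta (4.0 ng/ml) and titrated compounds (top 46 uM) for 24 hrs before lytic HiBiT detection.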"}, "[3]": {"experiment": "Primary qHTS for inhibitors of nuclear receptor binding SET domain protein 2 (NSD2) in an isogenic RCH-ACV NSD2 p.E1099K mutant (9B) (AID 1645876); further: potency means the concentration at half of the fitted maximal effect; nearly all actives have a fitted effect of over 70% in size"}, "[4]": {"experiment": "Primary qHTS for inhibitors of nuclear receptor binding SET domain protein 2 (NSD2) in an RCH-ACV wild type WT cells (2C) (AID 1645877); further: potency means the concentration at half of the fitted maximal effect; nearly all actives have a fitted effect of over 70% in size"}, "[5]": {"target": "Glutathione peroxidase 1 (Homo sapiens) (UniProt P07203)", "sequence (P07203 whole entry, looked up)": "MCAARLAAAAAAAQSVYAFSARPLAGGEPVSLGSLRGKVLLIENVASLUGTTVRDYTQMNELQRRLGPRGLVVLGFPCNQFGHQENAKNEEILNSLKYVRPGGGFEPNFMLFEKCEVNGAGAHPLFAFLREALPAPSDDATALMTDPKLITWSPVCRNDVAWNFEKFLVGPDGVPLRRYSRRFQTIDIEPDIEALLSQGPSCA", "experiment": "Primary qHTS Assay for Inhibitors of Recombinant Selenoprotein Glutathione Peroxidase 1 (GPX1) (AID 1845191); further: nearly all actives have a fitted effect of over 65% in size", "procedure,_shortened": "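Recombinant GPX1 (10 nM final) was preincubated with compound for 30 min at room temperature, then reacted with 1 mM GSH, 0.5 mM CHP, 0.5 mM NADPH and 100 nM glutathione reductase; NADPH fluorescence (340/450 nm) was read at 0 and 15 min.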"}, "[6]": {"target": "Phospholipid hydroperoxide glutathione peroxidase GPX4 (Homo sapiens) (UniProt P36969)", "sequence (P36969 whole entry, looked up)": "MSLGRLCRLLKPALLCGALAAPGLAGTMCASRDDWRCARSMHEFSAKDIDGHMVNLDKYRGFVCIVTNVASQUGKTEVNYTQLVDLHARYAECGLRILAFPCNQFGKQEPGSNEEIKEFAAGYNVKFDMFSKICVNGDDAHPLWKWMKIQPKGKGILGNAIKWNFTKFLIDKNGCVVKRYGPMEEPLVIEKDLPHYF", "experiment": "Primary qHTS Assay for Inhibitors of Recombinant Selenoprotein Glutathione Peroxidase 4 (GPX4) (AID 1845192); further: nearly all actives have a fitted effect of over 65% in size", "conditions": "outcome: at 50 µM (top of the series) unless noted", "procedure,_shortened": "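GR-coupled readout: 100 nM GR, 1 mM GSH, 0.5 mM NADPH; NADPH fluorescence (ex 340/em 450 nm) read at t=0 and after 15 min RT. GPX4 200 nM, preincubated 30 min with compound; substrate 0.5 mM CHP.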"}, "[7]": {"experiment": "qHTS drug screen for cell cycle checkpoint inhibitors in PARPi-resistant BRCA-mutant ovarian cancer cell lines. (AID 1963452; calls by dose curve)", "conditions": "PEO1/OlaR viability, CellTiter-Glo luminescence, 96 h, stronger effect = lower value", "procedure,_shortened": "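PEO1, PEO4 and PEO1/OlaR ovarian cancer cells, 600 per well, exposed 96 h at 37C to a dilution series. Viability read by CellTiter-Glo luminescence, normalized to DMSO and empty wells; activity summarized as Z-AUC.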"}, "[8]": {"experiment": "Counterscreen qHTS for small molecule stabilizers of the endoplasmic reticulum resident proteome: GLuc-NoTag assay (AID 1508627); further: potency means the concentration at half of the fitted maximal effect", "procedure,_shortened": "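SH-SY5Y cells stably expressing constitutively secreted GLuc (no SERCaMP tag) were pre-incubated 5 h, treated with compound for 19 h, then 100 nM thapsigargin for 4 h at 37C; medium GLuc read by coelenterazine luminescence.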"}, "[9]": {"experiment": "Confirmatory qHTS for small molecule stabilizers of the endoplasmic reticulum resident proteome: Secreted ER Calcium Modulated Protein (SERCaMP) assay (AID 1508628); further: nearly all actives have a fitted effect of over 40% in size; further: potency means the concentration at half of the fitted maximal effect", "procedure,_shortened": "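We seeded SH-SY5Y-GLuc-SERCaMP cells, added compounds (three concentrations in the primary run, eleven up to 76.6 uM in confirmation), incubated 16 h, depleted ER calcium with thapsigargin, and read luciferase 4 h later.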"}, "[10]": {"experiment": "Cell Viability qHTS for small molecule stabilizers of the endoplasmic reticulum resident proteome (AID 1508629);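 further: compound exposure about 46 h in total before the viability read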", "conditions": "cell viability counter-screen, 100 nM thapsigargin for final 4 h"}, "[11]": {"target": "Cytochrome P450 3A4 (Homo sapiens) (UniProt P08684)", "sequence (P08684 whole entry, looked up)": "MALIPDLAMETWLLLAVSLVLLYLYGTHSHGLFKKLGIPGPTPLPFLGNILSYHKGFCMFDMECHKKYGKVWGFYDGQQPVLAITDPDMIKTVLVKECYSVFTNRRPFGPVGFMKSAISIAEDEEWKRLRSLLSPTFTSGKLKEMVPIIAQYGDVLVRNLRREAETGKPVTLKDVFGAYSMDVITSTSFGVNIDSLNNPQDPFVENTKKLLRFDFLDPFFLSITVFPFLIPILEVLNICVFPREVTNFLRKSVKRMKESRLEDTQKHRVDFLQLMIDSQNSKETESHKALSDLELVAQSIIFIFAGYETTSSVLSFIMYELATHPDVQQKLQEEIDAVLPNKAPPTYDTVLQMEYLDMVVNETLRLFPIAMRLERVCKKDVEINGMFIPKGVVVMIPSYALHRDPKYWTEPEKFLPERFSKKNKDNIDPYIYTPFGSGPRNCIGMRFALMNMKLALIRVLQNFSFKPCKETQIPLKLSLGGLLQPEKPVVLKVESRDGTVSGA", "experiment": "qHTS Assay for Inhibitors and Substrates of Cytochrome P450 3A4 (AID 884); further: potency means the concentration at half of the fitted maximal effect; nearly all actives have a fitted effect of over 50% in size", "procedure,_shortened": "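20 nM human CYP3A4 with 25 uM Luciferin-PPXE (at KM) in 200 mM KPO4, preincubated 10 min with compound; NADPH regeneration started a 60 min RT reaction. Luciferin detected by luminescence, normalized to 57 uM ketoconazole as full inhibition.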"}, "[12]": {"target": "Cytochrome P450 3A4 (Homo sapiens) (UniProt P08684)", "experiment": "qHTS Assay for Activators of Cytochrome P450 3A4 (AID 885); further: nearly all actives have a fitted effect of over 65% in size", "procedure,_shortened": "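20nM CYP3A4 + 25uM Luciferin-PPXE (=KM), 200mM KPO4; cpd 10 min RT; NADPH regen, 60 min RT; stop w/ detection buffer, 20 min; luminescence. Normalized to 57 uM ketoconazole.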"}, "[13]": {"target": "Catechol O-methyltransferase (Homo sapiens) (UniProt P21964)", "sequence (P21964 whole entry, looked up)": "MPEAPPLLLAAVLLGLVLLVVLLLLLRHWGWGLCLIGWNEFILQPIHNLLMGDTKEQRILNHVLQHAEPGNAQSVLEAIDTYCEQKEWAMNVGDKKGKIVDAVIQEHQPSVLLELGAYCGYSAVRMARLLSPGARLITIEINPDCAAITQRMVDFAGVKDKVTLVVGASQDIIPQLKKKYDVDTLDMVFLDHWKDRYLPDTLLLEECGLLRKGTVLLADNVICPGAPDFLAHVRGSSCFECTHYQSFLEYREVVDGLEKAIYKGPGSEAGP", "experiment": "Confirmatory Screen for Target Class Profiling of Small Molecule Inhibitors of Methyltransferases (AID 1745852; calls by dose curve)", "conditions": "MTase-Glo luminescence, SAH detection, recombinant enzyme; measured here: COMT max response; stronger effect = lower value"}, "[14]": {"target": "Guanidinoacetate N-methyltransferase (Homo sapiens) (UniProt Q14353)", "experiment": "Confirmatory Screen for Target Class Profiling of Small Molecule Inhibitors of Methyltransferases (AID 1745852); further: potency means the concentration at half of the fitted maximal effect", "conditions": "activity change, negative = inhibition: at 57.3 µM (top of the series) unless noted"}, "[15]": {"target": "Nicotinamide N-methyltransferase (Homo sapiens) (UniProt P40261)", "sequence (P40261 whole entry, looked up)": "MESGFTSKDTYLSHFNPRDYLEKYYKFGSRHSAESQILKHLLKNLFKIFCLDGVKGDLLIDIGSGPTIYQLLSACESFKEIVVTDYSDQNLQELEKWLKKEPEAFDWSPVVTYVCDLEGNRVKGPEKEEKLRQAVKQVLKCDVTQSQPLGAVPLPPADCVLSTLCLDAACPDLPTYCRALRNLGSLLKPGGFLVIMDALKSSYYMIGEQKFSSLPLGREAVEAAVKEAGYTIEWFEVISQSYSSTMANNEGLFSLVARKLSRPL", "experiment": "Confirmatory Screen for Target Class Profiling of Small Molecule Inhibitors of Methyltransferases (AID 1745852)", "conditions": "MTase-Glo luminescence, SAH detection, recombinant enzyme; measured here: NNMT max response; stronger effect = lower value"}, "[16]": {"target": "Phenylethanolamine N-methyltransferase (Homo sapiens) (UniProt P11086)", "sequence (P11086 whole entry, looked up)": "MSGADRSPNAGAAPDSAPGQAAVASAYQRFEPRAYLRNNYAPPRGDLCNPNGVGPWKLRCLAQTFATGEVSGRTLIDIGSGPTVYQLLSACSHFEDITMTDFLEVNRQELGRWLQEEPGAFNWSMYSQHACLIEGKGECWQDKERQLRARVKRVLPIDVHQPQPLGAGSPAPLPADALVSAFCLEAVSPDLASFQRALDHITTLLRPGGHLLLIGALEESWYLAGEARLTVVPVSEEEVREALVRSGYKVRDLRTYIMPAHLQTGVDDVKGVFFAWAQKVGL", "experiment": "Confirmatory Screen for Target Class Profiling of Small Molecule Inhibitors of Methyltransferases (AID 1745852)", "conditions": "MTase-Glo luminescence, SAH detection, recombinant enzyme; measured here: PNMT max response; stronger effect = lower value"}},
  "note": "Inconclusive results are not listed. Where a call stands in place of a potency, no number is given. More than one record can exist for a structure, and the calls need not agree. Active and inactive are the calls of the source. Unless noted, the call rests on the fitted dose curve; in most records, active means well fitted curve in the direction sought with a large enough effect; inconclusive means small, poorly fitted or top-dose-only effect, or another doubt; inactive means no such curve, though single readings can be large; an effect the other way counts as inactive or inconclusive.",
  "data": [
    {"smiles": "C[C@H](CCC(=O)NCC(=O)O)C1CC[C@H]2[C@H]3C(C[C@H](O)[C@]12C)[C@@]1(C)CC[C@@H](O)C[C@H]1C[C@H]3O", "note": "(stereo partly specified)", "values": [
      {"measurement": "Potency", "setting": "[1]", "result": "inactive"}
    ]},
    {"smiles": "O=C1CC2(CCCC2)CC(=O)N1CCCCNCC1COc2ccccc2O1", "note": "(stereo unspecified)", "values": [
      {"measurement": "Potency", "setting": "[1]", "result": "inactive"}
    ]},
    {"smiles": "CCCCc1nc2ccn(CC(=O)N(C)C)c(=O)c2n1Cc1ccc(-c2ccccc2-c2nn[nH]n2)cc1", "values": [
      {"measurement": "Potency", "setting": "[1]", "result": "inactive"}
    ]},
    {"smiles": "COc1ccc(S(=O)(=O)N(CCO)c2ccccc2CN(C)C/C=C/c2ccc(Cl)cc2)cc1", "values": [
      {"measurement": "Potency", "setting": "[1]", "result": "inactive"},
      {"measurement": "Potency", "setting": "[2]", "result": "inactive"},
      {"measurement": "Potency", "setting": "[3]", "result": "7.42 µM (active)"},
      {"measurement": "Potency", "setting": "[4]", "result": "8.33 µM (active)"},
      {"measurement": "Potency", "setting": "[5]", "result": "inactive"},
      {"measurement": "Potency", "setting": "[6]", "result": "inactive"},
      {"measurement": "Z-AUC", "setting": "[7]", "result": "-0.289 (inactive)"},
      {"measurement": "Z-AUC", "setting": "[7]; measured here: PEO1 parental Z-AUC", "result": -0.166},
      {"measurement": "Z-AUC", "setting": "[7]; measured here: PEO4 Z-AUC", "result": 0.482}
    ]},
    {"smiles": "CN(Cc1ccccc1)C(=O)[C@H](Cc1ccc2ccccc2c1)NC(=O)[C@@H]1C[C@@H](O)CN1C(=O)c1cn(C)c2ccccc12", "values": [
      {"measurement": "Potency", "setting": "[1]", "result": "inactive"}
    ]},
    {"smiles": "NC(C(=O)O)c1ccc(P(=O)(O)O)cc1", "note": "(stereo unspecified)", "values": [
      {"measurement": "Potency", "setting": "[1]", "result": "inactive"}
    ]},
    {"smiles": "N#Cc1cc2c(OCC(O)CN3CCN(C(c4ccccc4)c4ccccc4)CC3)cccc2[nH]1", "note": "(stereo unspecified)", "values": [
      {"measurement": "Potency", "setting": "[1]", "result": "inactive"},
      {"measurement": "Potency", "setting": "[8]", "result": "inactive"},
      {"measurement": "Potency", "setting": "[9]", "result": "3.98 µM (active) and inactive"},
      {"measurement": "max response", "setting": "[10]", "result": "3.24% (inactive)"}
    ]},
    {"smiles": "CN(C)C1CCc2[nH]c3ccc(NC(=O)c4ccc(F)cc4)cc3c2C1", "note": "(stereo unspecified)", "values": [
      {"measurement": "Potency", "setting": "[1]", "result": "inactive"},
      {"measurement": "Potency", "setting": "[8]", "result": "inactive"},
      {"measurement": "max response", "setting": "[10]", "result": "-26.6% (inactive)"}
    ]},
    {"smiles": "CCOC(=O)NC[C@H](Cc1ccc(OCCc2nc(-c3ccccc3)oc2C)cc1)N/C(C)=C\\C(=O)c1ccc(C(F)(F)F)cc1", "values": [
      {"measurement": "Potency", "setting": "[11]", "result": "0.794 µM (active)"},
      {"measurement": "Potency", "setting": "[12]", "result": "inactive"},
      {"measurement": "Potency", "setting": "[1]", "result": "inactive"},
      {"measurement": "Potency", "setting": "[8]", "result": "inactive"},
      {"measurement": "Potency", "setting": "[9]", "result": "31.6 µM (active)"}
    ]},
    {"smiles": "CNc1cc2c(Nc3cccc(Br)c3)ncnc2cn1", "values": [
      {"measurement": "Potency", "setting": "[1]", "result": "inactive"},
      {"measurement": "Potency", "setting": "[8]", "result": "35.5 µM (active)"},
      {"measurement": "Potency", "setting": "[9]", "result": "2 µM (active)"},
      {"measurement": "Potency", "setting": "[3]", "result": "14.6 µM (active)"},
      {"measurement": "Potency", "setting": "[4]", "result": "20.6 µM (active)"},
      {"measurement": "activity", "setting": "[13]", "result": -38.7, "unit": "%"},
      {"measurement": "Potency", "setting": "[14]", "result": "30.4 µM (active)"},
      {"measurement": "activity", "setting": "[15]", "result": -23.8, "unit": "%"},
      {"measurement": "activity", "setting": "[16]", "result": -74.4, "unit": "%"},
      {"measurement": "Potency", "setting": "[5]", "result": "inactive"}
    ]}
  ]
}
